# A selection: hits, their analogues and other compounds. The true share with any hit is near 12%.
# HP1b chromo inh – HP1-beta chromodomain-methylated histone interaction inhibition; Potency, µM (highest dose often 114 µM), inactives show at the top dose activity change, negative = inhibition, usual class: inhibitors; AlphaScreen HP1-beta / biotin-H3K9me3 peptide binding; AID 540317; P83916; actives 0.56% (n = 390,000); also: nearly all actives have a fitted effect of over 70% in size
# Target sequence (P83916 whole entry, looked up): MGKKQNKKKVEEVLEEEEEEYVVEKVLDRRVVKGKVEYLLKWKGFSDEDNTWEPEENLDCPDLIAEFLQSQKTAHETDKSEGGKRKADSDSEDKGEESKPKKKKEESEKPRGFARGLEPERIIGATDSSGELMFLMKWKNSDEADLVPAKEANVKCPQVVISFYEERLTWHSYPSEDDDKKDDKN
#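 HP1-beta protein (50 nM final) preincubated 30 min at room temperature with biotinylated H3(1-18)K9me3 peptide (50 nM) in PBS pH 7.4, 0.01% Tween-20, then compound added for 30 min. AlphaScreen streptavidin donor/nickel chelate acceptor beads (10 ug/mL final), 30 min dark, luminescence read.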
# BAZ2B inh – inhibitors of human BAZ2B bromodomain; Potency, µM (doses to about 114 µM), for the others: at the highest dose activity change, negative = inhibition, usual class: inhibitors; actives 4.4% (n = 360,000); Q9UIF8; AlphaScreen BAZ2B-H3K14Ac peptide displacement; also: % is scaled to controls: 0 for no effect and ±100 for the full control effect; nearly all actives have a fitted effect of over 60% in size
#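 Inhibition is scored as reduced AlphaScreen emission. The BAZ2B/b-H3(5-23)K14Ac complex (50 nM each) in PBS pH 7.4, 0.01% Tween-20 meets compound (up to 110 uM) for 30 min at RT before bead addition.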
# G9a block – blocks human histone lysine methyltransferase G9a | actives 8.8% (n = 350,000) | G9a H3K9 monomethylation, AlphaScreen, 2 h | Potency, µM (highest dose often 102 µM), for inactives: at the highest dose activity, negative = inhibition, hits mostly inhibitors | Q96KQ7; also: % is scaled to controls: 0 for no effect and ±100 for the full control effect; nearly all actives have a fitted effect of over 75% in size
# Target sequence (Q96KQ7 913-1193 limits assumed): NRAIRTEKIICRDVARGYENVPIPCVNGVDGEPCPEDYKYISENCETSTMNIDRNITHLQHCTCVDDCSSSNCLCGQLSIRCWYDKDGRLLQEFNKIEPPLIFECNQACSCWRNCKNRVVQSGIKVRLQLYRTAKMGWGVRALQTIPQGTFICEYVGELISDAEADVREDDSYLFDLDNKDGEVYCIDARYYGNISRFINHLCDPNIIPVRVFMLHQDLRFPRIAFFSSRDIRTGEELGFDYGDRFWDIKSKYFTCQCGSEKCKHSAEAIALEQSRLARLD
#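 Step 1: enzyme (final 20 nM) with compound, 15 min RT. Step 2: substrate peptide 500 nM and SAM 20 uM, 2 h RT. Step 3: anti-H3K9me1 antibody and AlphaScreen beads, 10 min, then plate read.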
# JMJD2A Tudor – JMJD2A Tudor domain (human) inhibition | O75164 | AID 504339 | AlphaScreen JMJD2A-Tudor / H3K4me3 peptide binding | actives 4.4% (n = 390,000) | Potency, µM (titrated, usually from 114 µM), for inactives: top-dose activity change, negative = inhibition, actives largely listed as inhibitors; also: % is scaled to controls: 0 for no effect and ±100 for the full control effect; nearly all actives have a fitted effect of over 50% in size
# Sfp inh – Sfp phosphopantetheinyl transferase inhibition; Q9F4F7; Biochemical Sfp PPTase activity, qHTS; Potency, µM, for the others: largest response in the series, negative = inhibition, usual class: inhibitors; actives 3.5% (n = 310,000);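 also: the enzyme is Sfp with the accession as filed and its product quenches rhodamine fluorescence; 0% = enzyme reaction without inhibitor and -100% = no enzyme wells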
#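 With Hepes-Na pH 7.6 buffer containing 10 mM MgCl2, Sfp (15 nM) modified BHQ-2-YbbR (12.5 uM) using rhodamine-CoA (5 uM). Two reads 30 minutes apart at 525/598 nm yielded each well's rate.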
# Numbers without * were called inactive; ? = inconclusive; · = not tested or not shown; [ ] = another dose, or the depositor's remark. Calls follow the shape of the dose curve; as a rule, active = well fitted curve in the direction sought with a large enough effect; inconclusive = small, poorly fitted or top-dose-only effect, or another doubt; inactive = no such curve, though single readings can be large; an effect the other way counts as inactive or inconclusive. Potency is read from the fitted curve at half-maximal effect.
SMILES,HP1b chromo inh,BAZ2B inh,G9a block,JMJD2A Tudor,Sfp inh
CCCN1CCN(CCCNC(=O)C2CCN(c3nnc(-n4c(C)ccc4C)s3)CC2)CC1,25.0%,-8.2%,?,-10.3%,9.5%
O=C(N/N=C/c1ccco1)C1CC1(c1ccccc1)c1ccccc1 (stereo not drawn),7.9%,?,39.8µM*,-20.8%,5.0%
O=C(/C=C/c1ccccc1Cl)Nc1ccccc1,52.2%,2.9%,·,2.0%,-26.3%
CCN(CC)CCN(C(=O)c1c(F)cccc1F)c1nc2cc(C)cc(C)c2s1,26.4%,·,56.2µM*,?,-22.7%
Cc1cccc(-c2n[nH]c(=S)n2C)c1,?,-1.8%,28.2µM*,4.47µM*,11.6%
CN(Cc1cc2ccccc2[nH]c1=O)C(=O)C1CCCCC1,16.3%,10.9%,15.1%,9.4%,-9.5%
COC(=O)CCc1c(C)[nH]c(=S)[nH]c1=O,15.7%,0.3%,?,-13.9%,89.1µM*
Cc1ccc(NC(=S)Nc2ccc3cn[nH]c3c2)cc1C,19.8%,3.4%,?,-18.1%,-12.0%
C#CCOCCOCCOCCNc1nc(N2CCN(C(=O)[C@H]([C@@H](C)CC)n3cc([C@@H](N)Cc4ccc(O)cc4)nn3)CC2)nc(N2CCN(C(=O)[C@H](CCCCN)n3cc([C@@H](N)CO)nn3)CC2)n1,·,50.1µM*,?,·,2.1%
C(=N\Nc1nncn1/N=C/c1ccco1)/c1ccco1,35.0%,13.9%,36.3%,-19.0%,13.9%
CCc1nn(CC(=O)NC2CC2)c(=O)c2cc3ccccc3n12,64.2%,26.6%,25.7%[59 µM],0.4%,·
S=c1nc[nH]c2c1cnn2Cc1ccccc1,23.7%,?,·,-2.1%,25.5%
COc1cc(/C=N/Nc2ccc3ccccc3c2)ccc1OC(=O)c1ccco1,16.9%,-35.0%,7.94µM*,-15.1%,-10.8%
Cc1ccc(NS(=O)(=O)c2cc(OCC(N)=O)c(C)cc2Cl)cc1C,27.5%,7.3%,-13.2%[59 µM],-18.0%,16.9%
CCOc1ccccc1/C=C/C(=O)N1CCN(C(=O)c2ccco2)CC1,19.6%,·,·,-15.1%,·
O=C(NCCCN1CCCC1=O)c1cccc(Oc2ccccc2)c1,30.4%,-17.0%,-24.1%,-12.7%,25.1%
Cn1c(CNc2ccccc2O)nc2ccccc21,2.3%,?,3.55µM*,?,44.7µM*
CC(C)(c1ccccc1)c1ccc(OCC(O)CNC2CCN(Cc3ccccc3)CC2)cc1 (stereo not drawn),?,50.1µM*,39.8µM*,2.82µM*,79.4µM*
COc1cccc(CNn2cnnc2)c1OCc1ccccc1F,1.5%,-7.7%,11.7%[12.7 µM],-2.6%,9.6%
CCN1CCN(S(=O)(=O)c2ccc(Cl)c(C(=O)N(CC)Cc3ccccc3)c2)CC1,11.3%,-28.8%,14.1µM*,-20.7%,·
COC(=O)c1cc(NC(=O)c2ccccc2)c(=O)oc1/C=C/Nc1ccc(Oc2ccccc2)cc1,15.4%,-13.8%,-0.1%,-28.7%,16.0%
O=C(c1ccco1)N1CCN(Cc2cc(=O)oc3cc(O)ccc23)CC1,20.7%,-4.5%,22.4µM*,-10.4%,·
CC1NC(=S)N(Cc2ccccc2)C1=O (stereo not drawn),27.0%,1.3%,-1.3%,-3.0%,30.9%
O=C(CN1C(=O)COc2ccccc21)NCCCN1CCc2ccccc2C1,22.4%,-3.0%,?,?,20µM*
CCCOc1ccc(N/C=C/C(=O)c2ccc(OC)c(OC)c2)cc1,13.6%,-9.5%,·,28.2µM*,1.7%
N#CCSC1=Nc2ccccc2C2=NC(CCC(=O)N3CCN(c4ccccc4)CC3)C(=O)N12 (stereo not drawn),27.6%,?,44.7µM*,-21.7%,?
O=C(CC1C(=O)NCCN1Cc1ccccc1)NC1CCCCCC1 (stereo not drawn),19.2%,-10.2%,17.6%[59 µM],-26.4%,3.2%
CC(C)OC(=O)CSc1nnc(CNc2nc(-c3ccccc3)cs2)n1C,-19.1%,?,44.7µM*,-24.9%,-27.9%
Clc1ccc(CSc2nnc(NC3=NCCCCC3)s2)cc1,110.3%,32.5%,23.9%,51.6%,3.5%
N#Cc1cc(-c2ccccc2)nc(Oc2ccccc2)n1,181.4%,87.1%,109.3%,88.2%,-9.1%

# Compound activity deposited in PubChem BioAssay by National Center for Advancing Translational Sciences (NCATS).
